Only some compounds are listed: those with a hit (about 1.8% of all), similar ones and a draw of the others.
Bfl-1 A1 inh – caspase 3/7 activation in MEF A1-2A-BIM cells, primary screen, A1 inhibitor project, cell-based, luminescence, HTS; Caspase-Glo 3/7 luminescence, 3 h; percent of clofoctol response, vehicle zero; caspase activation, % (concentration not given with the values); 330,000 tested, 0.066% active;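 active = over half of replicate activation scores above 10%, or exactly half above 10 with the replicate mean above 10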
AI-2 QS mod – Vibrio harveyi AI-2 quorum sensing modulators, primary screen, JMH597 strain, luminescence/OD600 ratio; 300,000 tested, 0.4% active; Vibrio harveyi JMH597 AI-2 luminescence/OD600 ratio, 9 h; hits give low values; strain lacks LuxN and CqsS sensors; 0 = neutral-control median; AID 2094, 2009; activity change, % at 7.5 µM; in the data active = activity change below about -75%, passing the limit was not always enough;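 also: luminescence divided by OD600 gain over 9 h not by final OD600 alone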
aDG glyco up – activators of alpha-DG glycosylation, primary screen, uHTS, Pro5-aDG cells, AlphaScreen. activation, % at 10 µM. 360,000 tested, 0.22% active. alpha-DG glycosylation AlphaScreen (IIH6); 0% Pro5, 100% B10-LARGE cell signal;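 active = activation of at least 8% versus controls, or a plate z-score of at least 8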;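 also: Pro5 are CHO cells carrying HIG-tagged alpha-DG that lacks glycosylation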
Mot1-301 SUMO – yeast Mot1-301 growth rescue at high temperature, primary screen, SUMOylation pathway inhibitor project, S. cerevisiae, ATP luminescence, 38.5C. 320,000 tested, 1% active. AID 2716, 2010. S. cerevisiae Mot1-301 growth rescue; percent above DMSO median, 100 means doubled. growth rescue, % at 18.8 µM;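 active = every valid replicate shows activation above 250% relative to neutral control wells; inactive = the rest, any valid replicate at or below 250%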;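 also: OY570 slx delta 5 strain wells were the positive control but not used for scaling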
ARNT-TACC3 inh – disruptors of ARNT/TACC3 protein interaction, primary screen, biochemical, AlphaScreen, single concentration | Transforming acidic coiled-coil-containing protein 3 (Homo sapiens), Q9Y6A5 | AlphaScreen His-ARNT PAS-B/GST-TACC3 binding, luminescence; TACC3 fragment carries E629A point mutation | inhibition, % at 9.99 µM | 390,000 tested, 0.66% active;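 active = mean inhibition of replicates at least 50% and at least half of replicates each reaching 50%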;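 also: 0% = complete ARNT plus TACC3 wells and 100% = ARNT alone without TACC3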
aDG conf – alpha-DG glycosylation enhancers, retest, confirmation, single concentration, Pro5-aDG cells; IIH6 AlphaLISA; scaled to LARGE-overexpressing B10 cells as 100%; shares compounds with aDG glyco up; activation, % at 10 µM (by protocol); 600 tested, 17% active; AID 651671, 2012;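 active = activation of at least 7% in one or more replicates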;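 also: cells exposed to compound for two days before detection; 0% = DMSO-treated Pro5 cells and 100% = DMSO-treated B10-LARGE cells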
* hit, by the source's call; . = not tested or not shown.

SMILES | Bfl-1 A1 inh | AI-2 QS mod | aDG glyco up | Mot1-301 SUMO | ARNT-TACC3 inh | aDG conf
CCOC(=O)c1ccc(NC(=S)N2CCN(C)CC2)cc1 | 0 | 9 | 6.9* | 15 | 1 | -1
O=C(COc1ccccc1)NNC(=O)c1cc2ccccc2o1 | 0 | 27 | 0 | 9 | . | .
O=C(O)c1ccc2c(c1)C(=O)N(c1cccc(-c3nc4ccccc4s3)c1)C2=O | -1 | 5 | 0 | 15 | -7 | .
CC(C)C1C(=O)N(Cc2cn(Cc3ccco3)nn2)CCS(=O)(=O)N1Cc1ccc(-c2ccc(F)nc2)cc1 (stereo not given) | . | . | 0 | . | . | .
CCCCc1c(C)nn(-c2nnc3c4ccccc4n(C)c3n2)c1C | 0 | 2 | 4.2* | -18 | . | 2
CC(=O)CSc1ncnc2sc3c(c12)CCC(C)C3 (stereo not given) | 1 | 15 | 0 | -2 | -14 | .
N/C(=N\OC(=O)Nc1ccccc1)c1ncc([N+](=O)[O-])s1 | 0 | -88* | 2.8* | 2 | -1 | 3.3*
O=C(/C=C/c1cccs1)NC(=S)NNC(=O)c1ccccc1O | 0 | 59 | 1 | 11 | 40 | .
Cn1c(=O)oc2cc(S(=O)(=O)NCCC(=O)NCCc3ccccc3)ccc21 | 1 | 20 | 4.3* | 146 | -5 | 1
Cc1ccc(C(=O)Nc2ccc(S(=O)(=O)NCc3ccco3)cc2)cc1 | 0 | 18 | 0 | 128 | 1 | .
CCOc1ccc(N2CC(C(=O)OCC(=O)c3ccc(OC)cc3)CC2=O)cc1 (stereo not given) | 0 | 2 | 0 | -1 | 2 | .
CCOc1cccc(-c2c(C(=O)N/N=C(\C)c3ccncc3)nnn2-c2nonc2N)c1 | 1 | 20 | 1 | 23 | -7 | .
c1ccc(-c2nnc(CN3CCN(C(c4ccccc4)c4ccccc4)CC3)o2)cc1 | 0 | 39 | 6.8* | -23 | 26 | 0
CS(=O)(=O)c1ccccc1C(=O)Nc1cccc(-c2nc3ccccc3o2)c1 | 0 | 16 | 0 | 12 | -6 | .
Cc1nc(NCCc2ccc(S(N)(=O)=O)cc2)c2c(C)c(C)sc2n1 | 0 | 13 | 8.2* | 0 | -1 | 2
NS(=O)(=O)c1ccc(CCNCc2cc(Br)ccc2OCc2ccccc2F)cc1 | 0 | 10 | 7.6* | 20 | -1 | 1
O=C(NCO)c1cccnc1 | . | . | 1 | . | 0 | .
C[C@H]1CN([C@@H](C)CO)C(=O)c2cc(-c3ccccc3F)cnc2O[C@@H]1CN(C)C(=O)C1CCOCC1 | . | . | . | . | 3 | .
CCCN(CCC)C(=O)C1CCCN(S(=O)(=O)c2ccc3c(c2)oc(=O)n3C)C1 (stereo not given) | -2 | 12 | 8.0* | 2 | -4 | 0
O=S(=O)(c1ccc(Cl)cc1)N1CCN(c2ncnc3sccc23)CC1 | -2 | . | 4.8* | 6 | -16 | 1
Clc1cccc(Cl)c1CSc1nnc(CN2CCOCC2)n1-c1ccccc1 | 0 | 6 | 0 | 3 | -11 | .
CC(C)(C)c1ccc(C(=O)Nc2ccc(C(=O)NCc3cccnc3)cc2)cc1 | 1 | 12 | 2.3* | 262 | . | 4.5*
Cn1c2ccccc2c2nnc(NN)nc21 | -1 | 12 | 0 | -4 | 8 | .
CCCCN1CCc2c1nc1ccc(Br)cc1c2N | 1 | 23 | 3.6* | 10 | 7 | 7.8*
O=c1nc(N/N=C/c2c[nH]c3ccccc23)cn[nH]1 | -6 | 15 | 0 | 111 | 14 | .
COc1ccc(C(=O)Nc2ccc(Cl)c(Cl)c2)c(OC)n1 | -4 | 15 | 0 | -12 | 0 | .
CCCCCOc1ccc(/C(C)=N/NC2=NCCN2)cc1 | 1 | 10 | 1.6* | 38 | 4 | 8.6*
O=C(COc1ccc(Cl)cc1)Nc1cccc(-c2ccc3nncn3n2)c1 | 0 | 2 | 3.5* | 42 | 0 | 0

Source: PubChem
